Source: PubChem BioAssay (NCATS)
Inconclusive results are not listed. Values without a mark were called inactive. Calls of active or inactive are those of the source. Calls come from the whole dose curve; as a rule, active = well fitted inhibition curve with a large enough effect in the polarisation, with a control signal flat (not every such curve was filed as active); inconclusive = small, poorly fitted or top-dose-only effect, or effect the other way; inactive = flat fitted curve, though single readings scatter; the % refers to the polarisation.

Each molecule was assayed against Peptidyl-prolyl cis-trans isomerase NIMA-interacting 1 (Homo sapiens) (UniProt Q13526) (assay: qHTS Validation Assay to Find Inhibitors of Pin1 (AID 504536)). Details: Pin1 fluorescence polarization peptide binding assay; series mostly up to 57.5 µM; activity, negative = inhibition: at the top concentration.
Excerpt: NIH Molecular Libraries Probe Production Network [MLPCN]
NIH Chemical Genomics Center [NCGC]
The unique chemical properties of Pro allow for the adoption of two completely distinct amide bond conformations (cis and trans). Peptidyl-prolyl cis/trans isomerases (PPIases) are evolutionary conserved enzymes that catalyze cis/trans isomerization of peptidyl-prolyl peptide bonds. Distinct from all other PPIases such as cyclophilins and FK506-binding proteins (FKBPs), Pin1 binds a subset of phos.Ser/Thr-Pro-containing proteins using its protein-targeting WW domain and isomerizes only specific phos.Ser/Thr-Pro bonds, which cannot be effectively catalyzed by other known PPIases.
Pin1-catalyzed conformational regulation can control a spectrum of activities of many key regulators in diverse cellular processes such as cell growth, genotoxic and other stress responses, immune response, germ cell development, neuronal differentiation and survival. Pin1 has emerged as a novel molecular timer that modulates its multiple targets at various steps of a given cellular process to synergistically control the amplitude and duration of a cellular response or process. Importantly, Pin1 is tightly regulated by multiple levels and its deregulation has an important role in a growing number of pathological conditions, including cancer, Alzheimer's disease, aging, asthma and microbial infection, providing a potentially new therapeutic option.
The goal of this screen is to find small-molecule inhibitors of Pin1 using a fluorescence polarization competition assay. A HiFluor-488-labeled peptide binds to the active site of Pin1 and can be displaced by compounds. Compounds were screened as a concentration-titration series that ranged from 57 uM to 0.7 nM.
NCGC Assay Protocol Summary:
Pin1 (0.6 uM) was dispensed into black, solid 1536-well plates at 2 uL/well in 10 mM HEPES (pH 7.5), 10 mM NaCl, 0.01% Tween20, 1 mM DTT, and 1% glycerol. Then, 23 nL of compounds or DMSO were delivered to each well using a pin tool. Two uL of Pin1-1b-HiFluor488 peptide (10 mM HEPES (pH 7.5), 10 mM NaCl, 0.01% Tween20, 1 mM DTT, and 1% glycerol, 0.02 uM Pin1-1b-HiFluor488) was then dispensed, and plates were incubated at room temperature for 10 min. The plates were measured on a ViewLux plate reader for fluorescence polarization signal using a 480/20 nM nm excitation filter and 540/25 nM nm S and P emission filters with a 20 second exposure. The %Activity was determined from the corrected fluorescence polarization values. Unlabeled Pin1-1c peptide was used as a control (3.5 mM two-fold serial; 20 uM final concentration) along with a 1x (0.3 uM) and 0x (no-enzyme) Pin1 enzyme control to normalize %Activity of identified inhibitors; 0x enzyme values corresponded to 100%Activity (full inhibition), while 1x Pin1 enzyme values were used to normalize 0%Activity (no inhibition).
Concentration-response curves were fitted to the signals arising from the resulting fluorescence polarization. The concentration-effect curves were then classified based on curve quality (r2), response magnitude and degree of measured activity, and compounds were subsequently categorized based on their curve class.
Keywords: Peptidyl prolyl isomerase, Pin1, fluorescence polarization, MLSMR, MLPCN, NIH Roadmap, qHTS, NCGC
Potency is the fitted concentration of half-maximal effect.

Chain of Peptidyl-prolyl cis-trans isomerase NIMA-interacting 1 (Homo sapiens) (Q13526 whole entry, looked up): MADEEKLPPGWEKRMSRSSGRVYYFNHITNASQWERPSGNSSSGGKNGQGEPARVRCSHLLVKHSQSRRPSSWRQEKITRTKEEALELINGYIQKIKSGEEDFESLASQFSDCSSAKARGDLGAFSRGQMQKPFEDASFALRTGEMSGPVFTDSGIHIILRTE

Row | SMILES | activity, negative = inhibition [%] | Potency
1 | NNC(N)=O | -2.51 | –
2 | CN(N=O)c1ccc(O)c(O)c1 | – | 4.78 µM (active)
3 | NCCCP(=O)(O)O | 7.08 | –
4 | NC(=O)CI | 4.25 | –
5 | CCCN1CCc2cc(O)cc3c2[C@H]1Cc1ccc(O)c(O)c1-3 | -0.167 | –
6 | Ic1ccccc1CNC1C2CCN(CC2)C1C(c1ccccc1)c1ccccc1 (stereo not given) | -17.9 | –
7 | CN1CCc2cc(O)cc3c2[C@H]1Cc1ccc(O)c(O)c1-3 | -2.31 | –
8 | NCC(CP(=O)(O)O)c1ccc(Cl)cc1 (stereo not given) | -7.57 | –
9 | Cc1o[nH]c(=O)c1CC(N)C(=O)O (stereo not given) | 0.794 | –
10 | C[N+]1(C)C2CCC1CC(OC(=O)c1c[nH]c3ccccc13)C2 (stereo not given) | -0.885 | –
11 | N[C@@H](CCl)C(=O)O | -5.8 | –
12 | C[N+](C)(C)CC#CCN1CCCC1=O | -3.16 | –
13 | NC(Cc1ccc(N(CCCl)CCCl)cc1)C(=O)O (stereo not given) | 4.7 | –
14 | CCCN1CCc2cccc3c2[C@H]1Cc1ccc(O)c(O)c1-3 | -1.67 | –
15 | CC(=O)NBr | 2.79 | –
16 | CCCn1c(=O)c2[nH]c(C3CCCC3)nc2n(CCCOC(=O)c2ccc(S(=O)(=O)F)cc2)c1=O | 0.917 | –
17 | NCCc1c[nH]c2ccc(C(N)=O)cc12 | 6.75 | –
18 | CCCN(CCC)[C@@H]1CCc2cccc(O)c2C1 | 0.56 | –
19 | N#C/C(=C/c1ccc(O)c(O)c1)C(N)=S | 61.1 | –
20 | CNc1ccc2oc(C[C@H]3O[C@@]4(CC[C@H]3C)O[C@H]([C@H](C)C(=O)c3ccc[nH]3)[C@H](C)C[C@H]4C)nc2c1C(=O)O | 1.22 | –

Row | SMILES | activity, negative = inhibition [%] | Potency
21 | CN(N=O)c1cc(O)ccc1O | -12.5 | –
22 | CC(N)Cc1c[nH]c2ccc(O)cc12 (stereo not given) | -2.48 | –
23 | Cc1cc([C@@H]2CCCN2C)on1 | 3.51 | –
24 | OCc1cnc[nH]1 | 1.76 | –
25 | Cc1[nH]c2ccc(O)cc2c1CCN | -3.15 | –
26 | CCCCCCCCCCCCCC(=O)O[C@@H]1[C@@H](C)[C@@]2(O)[C@@H](C=C(CO)C[C@@]3(O)C(=O)C(C)=C[C@@H]23)C2C(C)(C)[C@@]21OC(C)=O (stereo not given in full) | 0.283 | –
27 | Nc1ccc(CCN2CCN(c3cccc(C(F)(F)F)c3)CC2)cc1 | 0.606 | –
28 | NC(=O)c1ccc(OCC(O)CN2CC=C(c3ccc(F)cc3)CC2)cc1 (stereo not given) | -12.6 | –
29 | NC(CCCCCP(=O)(O)O)C(=O)O (stereo not given) | 1.05 | –
30 | C[N+](C)(C)CC#CCOC(=O)Nc1cccc(Cl)c1 | -18.5 | –
31 | O=C(O)c1cc[c]([Hg][Cl])cc1 | 1.61 | –
32 | O=C1C=CC(=O)C=C1 | -3.93 | –
33 | CCCn1c(C)c(C(=O)c2ccc3ccccc3c2)c2ccccc21 | 2.67 | –
34 | c1ccc2cc(CC3=NCCN3)ccc2c1 | -9.54 | –
35 | CCCN1CCC[C@@H](c2cccc(O)c2)C1 | 3.12 | –
36 | CCNC(=O)[C@H]1O[C@@H](n2cnc3c(N)ncnc32)[C@H](O)[C@@H]1O | 7.54 | –
37 | COc1ccc(CNC(=O)/C=C/c2ccc3[nH]cc(CCN(C)C)c3c2)cc1 | 0.91 | –
38 | C=CCN1CCc2cccc3c2[C@H]1Cc1ccc(O)c(O)c1-3 | -4.59 | –
39 | CC12NC(Cc3ccccc31)c1ccccc12 (stereo not given) | -6.78 | –
40 | O=[N+]([O-])/C=C/c1ccc2c(c1)OCO2 | -1.68 | –
